This note sets out measurements from PubChem BioAssay (NCI).

Compounds without any hit were thinned out: in the full panel of roughly 83,000, 20% have a hit.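 For each line, cells grew in 96-well plates with the test compound present at a single concentration for 48 hours.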 A number with no mark means an inactive call. The source made the active and inactive calls. Rule for the calls: active = growth percent below 10; inactive = the rest.

Among the test systems are DU-145 prostate; K-562 leukemia; MALME-3M melanoma; MDA-MB-231 breast; RXF 393 renal; SF-268 CNS; SF-295 CNS; SF-539 CNS; UACC-257 melanoma; M14 melanoma; HCT-15 colon; HT29 colon; SNB-75 CNS; SNB-19 CNS; PC-3 prostate; SK-MEL-5 melanoma; UACC-62 melanoma; LOX IMVI melanoma; SK-MEL-28 melanoma.
Holding throughout (assay): NCI-60 one-dose screen, 48 h (100 = growth as untreated, 0 = no growth, -100 = all killed)
Conditions in all cases: 10 µM unless noted

On to `C[C@]12CC[C@@H]3c4ccc(O)c([N+](=O)[O-])c4CC[C@H]3[C@@H]1CCC2=O`, for which the growth in the test on DU-145 prostate was 117%; in the test with K-562 leukemia, 96.7%; in the test with MALME-3M melanoma, 98.5%; in the test with MDA-MB-231 breast, 91.4%; in the test with RXF 393 renal, 97%; in the test with SF-268 CNS, 66.7%. The growth in the test on SF-295 CNS was 98.7%; with SF-539 CNS, 98.2%; in the test on UACC-257 melanoma it was 106%; with M14 melanoma, 102%; in the test with HCT-15 colon it was 94.4%; in the test on HT29 colon it was 95.5%. Besides, the growth in the test with SNB-75 CNS is 58.1%; in the test with SNB-19 CNS it was 107%; in the test on PC-3 prostate, 97%; in the test with SK-MEL-5 melanoma, 82.3%; with UACC-62 melanoma it was 87.3%; with LOX IMVI melanoma, 90.7%. In the test on SK-MEL-28 melanoma, the growth is 115%.

On to `CCCCCCCCn1ccc2cc(NC(=O)CN3CCN(c4nc(C)cc(Cl)n4)CC3)ccc21`, for which the growth with DU-145 prostate is 101%; in the test with K-562 leukemia, 85.2%; in the test with MALME-3M melanoma it was 91.5%; in the test on MDA-MB-231 breast it was 107%; in the test on RXF 393 renal, 103%; in the test with SF-268 CNS, 96.3%. In addition, the growth is 102% in the test with SF-295 CNS; 107% in the test on SF-539 CNS; 114% in the test with UACC-257 melanoma; 96.1% in the test on M14 melanoma; 77.1% with HCT-15 colon; 65.3% with HT29 colon. Moreover, the growth was 87% in the test with SNB-75 CNS; 102% in the test with SNB-19 CNS; 75.6% in the test with PC-3 prostate; 91.1% in the test with SK-MEL-5 melanoma; 76.4% in the test on UACC-62 melanoma; 99.6% with LOX IMVI melanoma. In addition, the growth in the test on SK-MEL-28 melanoma is 98%.

Take `O=C(O)[C@@H]1c2ccccc2-c2ccccc2[C@H]1C(=O)O`: the growth was 115% in the test with DU-145 prostate; 98% in the test with K-562 leukemia; 96.8% in the test on MALME-3M melanoma; 105% in the test with MDA-MB-231 breast; 102% in the test with RXF 393 renal; 105% in the test on SF-268 CNS. In addition, the growth was 98.8% in the test with SF-295 CNS; 98.4% with SF-539 CNS; 80.6% in the test with UACC-257 melanoma; 92.5% in the test on M14 melanoma; 101% in the test with HCT-15 colon; 102% with HT29 colon. The growth was 93.3% with SNB-75 CNS; 100% with SNB-19 CNS; 90.9% with PC-3 prostate; 110% in the test on SK-MEL-5 melanoma; 96% in the test on UACC-62 melanoma; 99.3% with LOX IMVI melanoma. The growth with SK-MEL-28 melanoma is 102%.

With `CC(O)c1cnc(/C=C2\SC(=S)N(Cc3ccccc3)C2=O)s1` (stereo not drawn), the growth in the test on DU-145 prostate was 53.2%; with K-562 leukemia it was 18%; in the test with MALME-3M melanoma, 90.8%; in the test with MDA-MB-231 breast it was 84.9%; in the test on RXF 393 renal, 73.6%; in the test on SF-268 CNS, 84.3%. The growth in the test with SF-295 CNS is 102%; with SF-539 CNS, 91.9%; in the test with UACC-257 melanoma, 72.8%; with M14 melanoma, 66.5%; in the test with HCT-15 colon, 83.6%; in the test with HT29 colon it was -8.15% (active). The growth in the test on SNB-75 CNS was 85.2%; in the test with SNB-19 CNS, 97.9%; in the test on PC-3 prostate, 34%; in the test on SK-MEL-5 melanoma it was 88.8%; in the test on UACC-62 melanoma it was 90.3%; in the test with LOX IMVI melanoma, 41.2%. Besides, in the test on SK-MEL-28 melanoma, the growth is 89.3%.

For `N#C/C(=C/c1ccc([N+](=O)[O-])cc1)n1nnc2cc(F)c(F)cc21`, the growth was 54.2% with DU-145 prostate; 13.9% in the test with K-562 leukemia; 74.8% in the test on MALME-3M melanoma; 84.7% in the test with MDA-MB-231 breast; 83.3% in the test with RXF 393 renal; 90.5% in the test with SF-268 CNS. Also, the growth was 91.4% in the test with SF-295 CNS; 20.7% with SF-539 CNS; 65.5% in the test on UACC-257 melanoma; 70.1% in the test on M14 melanoma; -7.15% (active) in the test on HCT-15 colon; 69.4% with HT29 colon. The growth is 74.9% in the test on SNB-75 CNS; 73.7% in the test on SNB-19 CNS; 52.5% in the test with PC-3 prostate; 88.6% in the test on SK-MEL-5 melanoma; 57.2% with UACC-62 melanoma; 42.4% in the test on LOX IMVI melanoma. Further, the growth in the test with SK-MEL-28 melanoma was 97.6%.

Regarding `O=C1Nc2ccc(I)cc2C1=O`, the growth was 106% with DU-145 prostate; 107% in the test on K-562 leukemia; 110% in the test on MALME-3M melanoma; 93.5% in the test with MDA-MB-231 breast; 91.4% in the test on RXF 393 renal; 110% in the test on SF-268 CNS. In addition, the growth with SF-295 CNS was 99.1%; in the test with SF-539 CNS, 100%; with UACC-257 melanoma, -28.4% (active); in the test with M14 melanoma, 95.9%; in the test with HCT-15 colon, 101%; in the test on HT29 colon, 93.8%. The growth in the test on SNB-75 CNS was 79.8%; in the test with SNB-19 CNS, 98.3%; with PC-3 prostate it was 86.7%; with SK-MEL-5 melanoma it was 101%; in the test with UACC-62 melanoma, 92.3%; in the test with LOX IMVI melanoma, 75.8%. Moreover, the growth in the test with SK-MEL-28 melanoma was 104%.

Consider `CCSc1nc(NC)c2cc(-c3ccc(C(F)(F)F)cc3)ccc2n1`, for which the growth in the test with DU-145 prostate was 105%; with K-562 leukemia, 105%; with MALME-3M melanoma, 96.9%; in the test on MDA-MB-231 breast it was 90.3%; in the test on RXF 393 renal it was 90.5%; in the test on SF-268 CNS, 103%. In addition, the growth is 102% in the test on SF-295 CNS; 103% with SF-539 CNS; 106% with UACC-257 melanoma; 96.5% in the test with M14 melanoma; 95.5% in the test on HCT-15 colon; 98.9% with HT29 colon. The growth was 99.4% in the test on SNB-75 CNS; 97% in the test on SNB-19 CNS; 94.9% with PC-3 prostate; 97.9% in the test on SK-MEL-5 melanoma; 92.9% in the test with UACC-62 melanoma; 106% in the test with LOX IMVI melanoma. The growth in the test with SK-MEL-28 melanoma is 95%.
